Screens (PubChem)
D3 ag: qHTS of D3 Dopamine Receptor Agonist: qHTS; max activation, %; D(3) dopamine receptor (Homo sapiens), P35462; D3R DiscoveRx beta-arrestin cells, luminescence, 90 min; 0.58% of 410,000 active; AID 652048, 2013; in the data active means max activation above about 30%
Target sequence (P35462 whole entry, looked up): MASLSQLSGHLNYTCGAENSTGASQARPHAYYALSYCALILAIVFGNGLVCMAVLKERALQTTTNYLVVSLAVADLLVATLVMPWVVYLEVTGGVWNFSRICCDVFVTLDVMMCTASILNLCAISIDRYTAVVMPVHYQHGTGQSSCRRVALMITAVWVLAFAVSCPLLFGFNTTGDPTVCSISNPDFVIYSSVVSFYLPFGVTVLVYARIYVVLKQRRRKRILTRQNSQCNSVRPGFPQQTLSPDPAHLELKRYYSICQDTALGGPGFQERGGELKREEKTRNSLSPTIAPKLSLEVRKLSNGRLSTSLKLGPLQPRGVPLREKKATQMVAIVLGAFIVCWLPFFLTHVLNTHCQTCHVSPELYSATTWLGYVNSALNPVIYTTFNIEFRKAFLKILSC
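Cells at 1500/well, incubated overnight, then treated with pinned compounds (dopamine as control) for 90 min at 37 degrees C. DiscoveRx reagent added for 30 - 60 minutes at room temperature; luminescence read.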
ClpP mod: qHTS Assay for Activators of ClpP; Potency, µM (highest dose often 57.5 µM); purified B. subtilis ClpP, FRET peptide cleavage, 20 min; 1.9% of 340,000 active; active means well fitted falling curve with a large enough effect; inconclusive means small, poorly fitted or top-dose-only effect; inactive means no such curve, though single readings can be large or run the other way; further: the source files actives as falling curves though it sought activators and does not explain the sign; nearly all actives have a fitted effect of over 65% in size
Target sequence (P80244 whole entry, looked up): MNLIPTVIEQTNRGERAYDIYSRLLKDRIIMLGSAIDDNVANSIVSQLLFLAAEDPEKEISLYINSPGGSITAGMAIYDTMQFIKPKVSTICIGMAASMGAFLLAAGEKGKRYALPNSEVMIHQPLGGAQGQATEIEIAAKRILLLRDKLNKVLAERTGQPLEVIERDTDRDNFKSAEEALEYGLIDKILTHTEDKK
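Buffer: 100 mM Tris/HCl pH8, 100 mM KCl, 0.05% low protease BSA, 2.5% glycerol, 0.01% Tween-20. ClpP 10 microg/mL final; 20 min RT; delta FRET normalized to ADEP and DMSO controls.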
DT40 TDP1 no CPT: qHTS for Inhibitors of human tyrosyl-DNA phosphodiesterase 1 (TDP1): qHTS in cells in absence of CPT. DT40 Tdp1-/- hTDP1 cells, no CPT, ATP luminescence, 48 h. Potency, µM (highest dose often 46.2 µM), actives largely listed as inhibitors. 15% of 420,000 active. AID 686978, 2013; further: nearly all actives have a fitted effect of over 55% in size
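Luminescent ATP content (CellTiter-Glo) served as the growth readout. Knockout chicken DT40 cells expressing human TDP1 were exposed to compounds without camptothecin for a minimum 48 hr at 37 °C.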
D3 antag: qHTS of D3 Dopamine Receptor Antagonist: qHTS; D(3) dopamine receptor (Homo sapiens), P35462; D3R cells, DiscoveRx beta-arrestin luminescence, antagonist mode; stronger effect = lower value; max response, negative = inhibition, %; 2.5% of 360,000 active; in the data active means max response below about -50%; inconclusive means no clear call, values can overlap the other calls
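Cells plated overnight at 1500 cells/well, then exposed to library compounds with dopamine controls for 90 minutes at 37 degrees C. DiscoveRx reagent added for 30–60 minutes at room temperature; luminescence read, quantitative HTS format.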
IL-1B inflam inh: qHTS for Inhibitors of Inflammasome Signaling: IL-1-beta AlphaLISA Primary Screen; THP-1 LPS/ATP IL-1B secretion, AlphaLISA, 16 h; stronger effect = lower value; activity change, % at 57.5 µM; 4.7% of 360,000 active; AID 743279, 2014; in the data active means activity change below about -50%; inconclusive means mostly about -30% to -49%
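THP-1 cells pretreated 1 hr with compounds (up to 57.5 uM final), then stimulated with LPS (250 ng/mL final) plus ATP (1.25 mM final); secreted IL-1B measured by AlphaLISA after 16 hr, decreased signal indicating inhibition.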
DT40 TDP1 CPT: qHTS for Inhibitors of human tyrosyl-DNA phosphodiesterase 1 (TDP1): qHTS in cells in presence of CPT. 12% of 420,000 active. chicken DT40 Tdp1-/-;hTDP1 cells + 20 nM CPT, ATP luminescence, 48 h. Potency, µM (doses to about 46.2 µM), most hits filed as inhibitors; further: nearly all actives have a fitted effect of over 55% in size
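Cell growth measured by CellTiter-Glo luminescence after a minimum 48 h, 37 C compound exposure with 20 nM CPT in Tdp1-knockout DT40 cells stably expressing hTDP1, seeded 400/well; qHTS titration format.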
Large screens that a line does not name were inactive; ! = a repeat was not active. Compounds with a hit are over-represented: about 21% of the library has one in this group of screens. Unless noted, the call rests on the fitted dose curve; in most records, active means well fitted inhibition curve with a large enough effect; inconclusive means small, poorly fitted or top-dose-only effect; inactive means flat fitted curve, though single readings scatter.

CCCCC/C=C\C/C=C\CCCCCCCC(N)=O	none (no result: D3 ag, ClpP mod, D3 antag, IL-1B inflam inh)
COc1ccccc1-c1ncn(Cc2cccc(-c3ccccc3)c2)c1CC(C)C	DT40 TDP1 no CPT 18µM, IL-1B inflam inh -91, DT40 TDP1 CPT 21µM
CC(=O)c1c(C)[nH]c(C(=O)N2CCN(c3ccc(F)cc3)CC2)c1C	DT40 TDP1 no CPT inconclusive, DT40 TDP1 CPT 14µM
O=C(CCn1c(=O)c2cccn2c2ccccc21)Nc1ccc(F)cc1	DT40 TDP1 no CPT 12µM!, D3 antag -65, DT40 TDP1 CPT inconclusive
CN(c1ccc(OCC(=O)OCC(=O)Nc2ccc(OC(F)F)cc2)cc1)S(=O)(=O)c1cccs1	none
O=C(O)c1cccc2cccc(-c3c4ccc(=O)c(O)c-4oc4c(O)c(O)ccc34)c12	DT40 TDP1 no CPT 7.3µM, DT40 TDP1 CPT 10µM
Cc1ccc(C)c(NC(=O)c2nnn(CC(=O)Nc3cccc(C)c3C)c2N)c1	D3 ag 40 (no result: D3 antag, IL-1B inflam inh)
COc1ccc(CN(CC(O)COCc2ccccc2)S(=O)(=O)c2ccccc2Br)cc1OC (centres undefined)	DT40 TDP1 no CPT 16µM, IL-1B inflam inh -64, DT40 TDP1 CPT inconclusive
O=C(N/N=C/C(Br)=C/c1ccccc1)c1cccnc1	DT40 TDP1 no CPT 2.1µM, IL-1B inflam inh -95, DT40 TDP1 CPT 2.6µM (no result: ClpP mod)
CCc1ccc(-n2c(=O)c3sc4ccccc4c3n(CC(=O)N(CC)Cc3ccccc3)c2=O)cc1	DT40 TDP1 no CPT 18.4µM, DT40 TDP1 CPT 18.4µM (no result: D3 antag, IL-1B inflam inh)
Cc1ccc(S(=O)(=O)N2CCOC23CCN(C(=O)c2ccc(Cl)cc2Cl)CC3)cc1	DT40 TDP1 no CPT 21µM, IL-1B inflam inh inconclusive, DT40 TDP1 CPT inconclusive
CCN(CC(=O)Nc1ccc2c(c1)OCCO2)C(=O)/C=C/c1cccc(OC)c1OC	none
COc1ccc(/C=C/C(=O)CC(=O)/C=C/c2cccc(O)c2OC)cc1O	DT40 TDP1 no CPT 2.97µM, DT40 TDP1 CPT 6.64µM (no result: D3 ag, ClpP mod, D3 antag, IL-1B inflam inh)
Cc1ccccc1NS(=O)(=O)c1ccc(C(=O)N2CCN(c3ccccn3)CC2)cc1	DT40 TDP1 no CPT 15µM, DT40 TDP1 CPT inconclusive (no result: ClpP mod)
COc1ccc(C(=O)NC(=S)NNC(=O)c2ccc(C)cc2)cc1	DT40 TDP1 no CPT inconclusive, DT40 TDP1 CPT inconclusive
NC(=O)C1CCN(C(=O)C2CCC(=O)N(Cc3ccc(Cl)cc3)C2)CC1 (centres undefined)	none
CCOC(=O)C1=CCC(c2ccccc2)N(S(=O)(=O)c2ccc(C)cc2)[C@H]1CC (some centres undefined)	DT40 TDP1 no CPT 16µM, DT40 TDP1 CPT 21µM
CC12CCC(C[N+](C)(CCC[N+](C)(C)C)C1)C2(C)C (centres undefined)	DT40 TDP1 no CPT inconclusive, DT40 TDP1 CPT inconclusive (no result: ClpP mod, D3 antag, IL-1B inflam inh)
COC(=O)[C@@]1(Cc2ccccc2)[C@H]2C(=O)N(Cc3ccccc3)C(=O)[C@H]2[C@H]2CN=C(SCc3ccc(C)cc3)N21	DT40 TDP1 no CPT inconclusive, DT40 TDP1 CPT inconclusive
Cc1ccc(C)c(-c2nnc(NC(=O)c3ccc([N+](=O)[O-])o3)o2)c1	DT40 TDP1 no CPT 14.6µM, DT40 TDP1 CPT 14.6µM
COc1ccccc1OCc1nn[nH]n1	none
CC(=O)N1CCCc2cc(S(=O)(=O)N(C)CC(=O)Nc3ccc(C)cc3C)ccc21	DT40 TDP1 no CPT inconclusive, DT40 TDP1 CPT inconclusive (no result: D3 antag, IL-1B inflam inh)
COc1ccc(F)cc1S(=O)(=O)Nc1ccc2c(c1)CCCN2C(=O)c1cccs1	DT40 TDP1 no CPT 18µM, DT40 TDP1 CPT inconclusive (no result: D3 antag, IL-1B inflam inh)
Cc1oc(-c2ccc(Cl)cc2)nc1CN1CCCC(C(=O)NCc2cccnc2)C1 (centres undefined)	DT40 TDP1 no CPT 12µM, IL-1B inflam inh -72, DT40 TDP1 CPT 9.2µM
CSc1ccccc1NC(=O)CN(C)Cc1ccc(Br)cc1	DT40 TDP1 no CPT inconclusive, D3 antag inconclusive, IL-1B inflam inh inconclusive
COc1ccc(CN2COc3ccc4c(-c5ccccc5)cc(=O)oc4c3C2)cc1	DT40 TDP1 no CPT 16µM, DT40 TDP1 CPT inconclusive (no result: D3 antag, IL-1B inflam inh)
COc1ccc(CC(N)c2csc(Nc3cc(Oc4ccccc4)ncn3)n2)cc1 (centres undefined)	DT40 TDP1 no CPT 12µM, DT40 TDP1 CPT 16µM (no result: IL-1B inflam inh)
CC(=O)c1ccc2c(c1)N(C)c1ccccc1S2	DT40 TDP1 no CPT inconclusive
Cc1cc(C)c2c(=N)c3ccccc3n(CCCCCCCCn3c4ccccc4c(=N)c4c(C)cc(C)nc43)c2n1	ClpP mod 32µM, DT40 TDP1 no CPT inconclusive, D3 antag inconclusive, IL-1B inflam inh -52, DT40 TDP1 CPT 10µM
CCN(Cc1nc(-c2cccc(C)c2)no1)C(=O)c1ccco1	none (no result: ClpP mod)
O=C(Cn1c(CCCO)nc2ccccc21)Nc1ccccc1-c1ccccc1	none (no result: ClpP mod)
O=C(c1cn(-c2ccccc2)nc1-c1ccncc1)n1nnc2ccccc21	D3 antag inconclusive, DT40 TDP1 CPT 16.4µM
O=C1CC(SC(=Nc2ccccc2)Nc2ccccc2)C(=O)N1c1ccc(Cl)c(Cl)c1 (centres undefined)	ClpP mod inconclusive, DT40 TDP1 no CPT 18µM, D3 antag inconclusive, IL-1B inflam inh inconclusive, DT40 TDP1 CPT inconclusive
CC1CN(c2nn3c(=O)c4ccccc4nc3c3ccccc23)CC(C)O1 (centres undefined)	DT40 TDP1 no CPT 5.8µM, IL-1B inflam inh -63, DT40 TDP1 CPT 8.2µM
COc1ccc(CN(C)C(=O)c2cccc(S(=O)(=O)N3CCc4ccccc43)c2)c(OC)c1	DT40 TDP1 no CPT 14.6µM, DT40 TDP1 CPT 20.6µM
O=C1C[C@H]2C=CCc3cccc(c32)CN1Cc1cccc(F)c1	DT40 TDP1 no CPT 10µM, DT40 TDP1 CPT 16µM (no result: D3 ag, D3 antag, IL-1B inflam inh)
O=C(OCC(=O)N1CCCCCC1)c1ccc(Cl)c(S(=O)(=O)N2CCCC2)c1	DT40 TDP1 no CPT inconclusive, DT40 TDP1 CPT 23µM (no result: ClpP mod)
CCCSc1nc2c3c(sc2c(=O)[nH]1)CC(C)(CC)OC3 (centres undefined)	none (no result: ClpP mod)
Cn1nnnc1SCC(=O)Nc1ncc(C(F)(F)F)cc1Cl	none
Oc1ccccc1-c1nc(/C=C/c2ccccc2)nn1-c1ccccc1	ClpP mod inconclusive, DT40 TDP1 no CPT inconclusive, IL-1B inflam inh inconclusive
N=c1c2c(-c3ccccc3)c(-c3ccccc3)n(Cc3ccco3)c2ncn1Cc1ccccc1	none
COc1ccc2cc(C(=O)NCc3ccccc3)c(=Nc3ccc(C(=O)O)cc3)oc2c1	DT40 TDP1 no CPT 13µM, DT40 TDP1 CPT inconclusive
COC(=O)c1sc(NC(=O)c2cc3c(s2)CCCC3)nc1C	ClpP mod inconclusive, DT40 TDP1 no CPT 21µM, IL-1B inflam inh -52
Cc1ccc(NC(=O)CN(C)C(=O)C(c2ccccc2)c2ccccc2)cc1	DT40 TDP1 no CPT inconclusive, DT40 TDP1 CPT inconclusive
CC[C@H]1OC(=O)[C@H](C)[C@@H](O[C@H]2C[C@@](C)(OC)[C@@H](O)[C@H](C)O2)[C@H](C)[C@@H](O[C@@H]2O[C@H](C)C[C@H](N(C)C)[C@H]2O)[C@](C)(O)C[C@@H](C)C(=O)[C@H](C)[C@@H](O)[C@]1(C)O	none
COc1ccc(N2CCN(C(=O)c3ccc4c(c3)N(Cc3ccc(F)cc3)C(=O)c3ccccc3S4=O)CC2)cc1 (centres undefined)	DT40 TDP1 no CPT inconclusive, DT40 TDP1 CPT inconclusive (no result: D3 antag, IL-1B inflam inh)
CCCCCCCCCCCCCCCCCCc1ccc(C(=O)/C=C/C(=O)O)cc1	none (no result: D3 ag, ClpP mod, D3 antag, IL-1B inflam inh)
